For assay [1], the target named is Thyrotropin receptor (Homo sapiens) (UniProt P16473). Kind of assay: qHTS Assay for Antagonists of the Thyroid Stimulating Hormone Receptor (AID 488980). Further: series mostly up to about 58 µM; 0% is about no effect. The gist of the method:
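TSHR-transfected HEK293 cells (2000/well) in HEPES-buffered HBSS with 70 uM RO 20-1724 were stimulated with 4 nM TSH (EC80, final) in the presence of compound. cAMP was measured by HTRF competition after lysis and 30 min at RT.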
(In general: qHTS replaces the single test concentration by a dilution series.)

Assay [2] addresses D(1A) dopamine receptor (Homo sapiens) (UniProt P21728). The assay is described as follows: HTS Assay for Allosteric Agonists of the Human D1 Dopamine Receptor: Primary Screen for Agonists (AID 488981). Further: 0% is about no effect. An outline of the steps:
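Calcium flux in an inducible, force-coupled HEK293 Trex D1 line (overnight at 30 C): agonist mode is the 180 s kinetic read after compound; potentiator mode is the following 180 s read after dopamine at EC20.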

For assay [3] the target is unchanged. Kind of assay: HTS Assay for Allosteric Agonists of the Human D1 Dopamine Receptor: Primary Screen for Antagonists (AID 488983).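 Further: calcium flux response to an EC80 dopamine challenge measured with no-wash dye; on the % scale 0 is the no-effect control and ±100 the full control effect; nearly all actives have a fitted effect of over 65% in size.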 An outline of the steps:
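Cells are induced with tetracycline and incubated overnight at 30 C, then loaded with calcium dye for 30 to 90 minutes at room temperature. Compound addition is followed by a 180 s read, then an EC80 dopamine addition and another 180 s read.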

A short description of assay [4]: Validation screen for small molecules that induce genotoxicity in human embryonic kidney (HEK293T) cells expressing luciferase-tagged ELG1 (AID 493106). Further: potency means the concentration at half of the fitted maximal effect. The gist of the method:
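Luminescence from an ELG1-luciferase fusion serves as the read-out, rising when genetic stress elevates ELG1 protein. HEK293T reporter cells (2,000 per well) received 23 nL compound, incubated 16 hr at 37 °C, then ONE-Glo for 30 min at room temperature.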

Assay [5] has as its target ATPase family AAA domain-containing protein 5 (Homo sapiens) (UniProt Q96QE3). Kind of assay: Validation screen for small molecules that inhibit ELG1-dependent DNA repair in human embryonic kidney (HEK293T) cells expressing luciferase-tagged ELG1 (AID 493107).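 Further: cells co-treated with the DNA-damaging agent 5-fluorouridine alongside compound; series mostly up to about 46 µM; on the % scale 0 is the no-effect control and ±100 the full control effect; inhibitors lower the ELG1-luciferase luminescence signal; nearly all actives have a fitted effect of over 70% in size.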 The gist of the method: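 Luminescence from ONE-Glo, developed 30 min at room temperature, served as read-out of ELG1-luciferase levels. Beforehand, reporter HEK293T cells received 5-fluorouridine plus test compound for 16 hr at 37 °C.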

In assay [6] the target is Thyrotropin-releasing hormone receptor (Homo sapiens) (UniProt P34981). The assay is described as follows: qHTS for Small Molecule Agonists and Allosteric Enhancers of Human TRH Receptor: Validation Screen for Agonists (AID 493127;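 active means calcium activation more than 3 SD above the typical response in the agonist read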;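 further: intracellular calcium rise by fluo-8 fluorescence before TRH EC20 addition; 0% is about no effect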). To be noted: TRH receptor agonist cell assay; at 2 µM; stronger effect = higher value. The gist of the method:
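Cells 2000/well, 10% FCS, 18 h 33.5C/5% CO2 → fluo-8 Ca dye, RT 30 min–1.5 h → FDSS baseline 10 × 1 s → compound added → 230 cycles (1 s/cycle) agonist mode. TRH controls.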

Assay [7] is described as follows: Nrf2 qHTS screen for inhibitors: Validation (AID 493153; active means well fitted inhibition curve with a large enough effect in the main read-out, with a control signal flat, not every such curve was filed as active). To be noted: viability change: measured here: cytotoxicity max response. An outline of the steps:
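Luminescence from an ARE-firefly luciferase reporter in A549 cells gives Nrf2 inhibition; an earlier CellTiter-Fluor fluorescent read flags cytotoxicity. Cells in 5% FBS OPTI-MEM received compound dilution series for 18-24 h at 37°C.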

The nature of assay [8]: qHTS for Inhibitors of Cell Surface uPA Generation: Validation Assay (AID 493164). Further: 0% is about no effect. The gist of the method: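 RAW 264.7 cells (4000/well) were plated overnight, then exposed for 18 h at 37 C, 5% CO2 to compounds in a 7-point 1:5 titration (2.45 nM–38.3 uM final). Intracellular ATP was read by ATP-Lite luminescence.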
The target in assay [9] is Galactokinase (Homo sapiens) (UniProt P51570). Kind of assay: qHTS Validation Assay for Inhibitors of Human Galactokinase (GALK) (AID 493189). Further: 0% is about no effect. The gist of the method: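 GALK (5 nM) with 35 uM ATP and 100 uM galactose in HEPES pH 8.0 with MgCl2, NaCl, DTT and BSA. Reaction ran 1 h at room temperature. Residual ATP read by Kinase-Glo Plus luminescence.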
Assay [10] has as its target Peptidyl-prolyl cis-trans isomerase NIMA-interacting 1 (Homo sapiens) (UniProt Q13526). Kind of assay: qHTS Validation Assay to Find Inhibitors of Pin1 (AID 504536; active means well fitted inhibition curve with a large enough effect in the polarisation, with a control signal flat, not every such curve was filed as active; the % refers to the polarisation;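 further: 0% = full Pin1 enzyme wells and -100% = no-enzyme wells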). An outline of the steps: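 Fluorescence polarization competition: compounds (titration) displace HiFluor-488-labeled Pin1-1b peptide from Pin1 (0.3 uM final) in pH 7.5 HEPES buffer with DTT, 10 min at room temperature; %Activity normalized to no-enzyme wells, curves fitted.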

For assay [11], the target named is Phosphoglycerate kinase, glycosomal (Trypanosoma brucei brucei) (UniProt P07378). Kind of assay: qHTS Validation Assay to Find Inhibitors of Phosphoglycerate Kinase (AID 504547).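 Further: control wells lack PGK and mark full inhibition.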 The gist of the method:
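Inhibition of the enzyme is judged by a Kinase-Glo Plus luminescent signal following a one-hour incubation at room temperature. Because 1,3-BPG is unstable, it is made in situ by GAPDH at 100nM final; no-PGK wells define the baseline.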

Assay [12] addresses phosphoglycerate mutase (Leishmania major) (UniProt Q4Q090). The assay is described as follows: qHTS Validation Assay to Find Inhibitors of Phosphoglycerate Mutase (AID 504548).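 Further: end-point luminescence from Kinase-GloPlus after the PGAM reaction; series mostly up to about 58 µM; on the % scale 0 is the no-effect control and ±100 the full control effect.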 The gist of the method:
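L. major PGAM (1.25nM final) was added to substrate buffer and pinned compound, incubated 45 minutes at room temperature, then Kinase-GloPlus added; luminescence read after 10 minutes. Buffer: 100 mM TEA pH 7.6, 5 mM MgCl2, 0.01% Tween-20.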

Assay [13] deals with Voltage-gated inwardly rectifying potassium channel KCNH2 (Homo sapiens) (UniProt Q12809). Kind of assay: qHTS Assay for Small Molecule Inhibitors of the Human hERG Channel Activity (AID 588834).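 Further: top concentration of the series differs between compounds; on the % scale 0 is the no-effect control and ±100 the full control effect; lower thallium flux fluorescence means stronger hERG block; nearly all actives have a fitted effect of over 50% in size.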 An outline of the steps:
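U2OS cells BacMam-transduced with hERG, 2000 cells/well, compound ~10 min at 37 °C before stimulation buffer. FluxOR thallium flux fluorescence read kinetically on FDSS; decrease indicates block; AC50 from Hill fits.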

In assay [14] the target is Glutaminase kidney isoform, mitochondrial (Homo sapiens) (UniProt O94925). The assay is described as follows: qHTS for Inhibitors of Glutaminase (GLS): LOPAC Validation (AID 624146). Further: potency means the concentration at half of the fitted maximal effect; nearly all actives have a fitted effect of over 60% in size. An outline of the steps: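 Human kidney-isoform GLS in 45 mM KH2PO4 pH 8.2, 0.02% Tween-20, with compound, started with 1mM L-Glutamine (added stock). Glutamate oxidase/HRP/Amplex red coupled fluorescence read at start and after 30 min at RT.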

The nature of assay [15]: qHTS of Trypanosoma Brucei Inhibitors: LOPAC Validation (AID 624147). Further: 0% is about no effect. The gist of the method: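 TbPYK + substrate in 50 mM TEA pH 7.2, 100 mM KCl, 10 mM MgCl2, 0.05% BSA, 0.01% Tween-20; cpd pinned; ADP 130 uM final; 45 min RT; Kinase-Glo Plus 10 min; luminescence endpoint.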
Assay [16] has as its target Glucagon-like peptide 1 receptor (Homo sapiens) (UniProt P43220). Kind of assay: qHTS of GLP-1 Receptor Agonists: LOPAC Validation (AID 624148).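 Further: luminescence from a luciferase reporter switched on by cAMP; 0% is about no effect; higher luminescence signal means agonism.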 An outline of the steps: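 Agonism scored as increased luciferase luminescence driven by cAMP in HEK293 clones carrying GLP-1R. Cells settled 12 hours, received compound for 4-6 hr at 37 deg C, 5% CO2, and were read after 12 min detection reagent at RT.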

A short description of assay [17]: qHTS of Nrf2 Activators: LOPAC Validation (AID 624149). Further: 0% is about no effect. An outline of the steps: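 Luminescence read-out of ARE-luciferase activation: AREc32_Fluc cells treated with compounds for 24 hr at 37 deg C, then lysed with Steady-Glo for 30 min at room temperature before reading.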
The nature of assay [18]: HTS Assay for Allosteric Antagonists of the Human D2 Dopamine Receptor: Hit Validation in HTRF (AID 624455).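 Further: stable D1 dopamine receptor cell line scored for blocking the D1 response; on the % scale 0 is the no-effect control and ±100 the full control effect.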 An outline of the steps: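 First, antagonism was screened by calcium flux in a force-coupled, inducible Hek293 Trex D2 line challenged with EC80 dopamine. Hits then went into an HTRF assay in cells stably expressing D1, testing inhibition of the D1 response.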
The target in assay [19] is Arylsulfatase A (Homo sapiens) (UniProt P15289). The assay is described as follows: qHTS screen for enhancers of Arylsulfatase A (ASA1): LOPAC Validation Assay (AID 720538). Further: 0% is about no effect. An outline of the steps:
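SV40-transformed fibroblasts from an MLD patient (ASA-I179S) were treated with compound for 48 h at 37 C. They were then lysed with 0.5 mM pNCS substrate (final) for 14 h at room temperature and stopped with NaOH; signal read by fluorescence (Ex 525/Em 598 nm), with increase denoting enhanced activity.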

Records with an inconclusive call do not appear. Activity calls are given as the source filed them. Unless noted, the call rests on the fitted dose curve; in most records, active means well fitted curve in the direction sought with a large enough effect; inconclusive means small, poorly fitted or top-dose-only effect, or another doubt; inactive means no such curve, though single readings can be large; an effect the other way counts as inactive or inconclusive.

Sequence of D(1A) dopamine receptor (Homo sapiens) (P21728 whole entry, looked up): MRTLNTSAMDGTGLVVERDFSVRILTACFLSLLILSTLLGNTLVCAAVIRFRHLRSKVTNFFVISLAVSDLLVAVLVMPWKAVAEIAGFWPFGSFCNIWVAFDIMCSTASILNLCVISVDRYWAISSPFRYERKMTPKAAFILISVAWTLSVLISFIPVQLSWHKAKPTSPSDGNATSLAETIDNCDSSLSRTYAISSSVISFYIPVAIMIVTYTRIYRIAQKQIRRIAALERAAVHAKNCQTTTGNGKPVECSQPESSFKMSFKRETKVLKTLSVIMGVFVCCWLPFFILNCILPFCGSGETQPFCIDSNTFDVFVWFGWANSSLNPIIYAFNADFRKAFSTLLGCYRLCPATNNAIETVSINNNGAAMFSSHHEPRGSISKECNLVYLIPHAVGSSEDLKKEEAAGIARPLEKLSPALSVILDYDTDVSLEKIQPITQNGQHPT
Sequence of ATPase family AAA domain-containing protein 5 (Homo sapiens) (Q96QE3 whole entry, looked up, the tested form may be a part): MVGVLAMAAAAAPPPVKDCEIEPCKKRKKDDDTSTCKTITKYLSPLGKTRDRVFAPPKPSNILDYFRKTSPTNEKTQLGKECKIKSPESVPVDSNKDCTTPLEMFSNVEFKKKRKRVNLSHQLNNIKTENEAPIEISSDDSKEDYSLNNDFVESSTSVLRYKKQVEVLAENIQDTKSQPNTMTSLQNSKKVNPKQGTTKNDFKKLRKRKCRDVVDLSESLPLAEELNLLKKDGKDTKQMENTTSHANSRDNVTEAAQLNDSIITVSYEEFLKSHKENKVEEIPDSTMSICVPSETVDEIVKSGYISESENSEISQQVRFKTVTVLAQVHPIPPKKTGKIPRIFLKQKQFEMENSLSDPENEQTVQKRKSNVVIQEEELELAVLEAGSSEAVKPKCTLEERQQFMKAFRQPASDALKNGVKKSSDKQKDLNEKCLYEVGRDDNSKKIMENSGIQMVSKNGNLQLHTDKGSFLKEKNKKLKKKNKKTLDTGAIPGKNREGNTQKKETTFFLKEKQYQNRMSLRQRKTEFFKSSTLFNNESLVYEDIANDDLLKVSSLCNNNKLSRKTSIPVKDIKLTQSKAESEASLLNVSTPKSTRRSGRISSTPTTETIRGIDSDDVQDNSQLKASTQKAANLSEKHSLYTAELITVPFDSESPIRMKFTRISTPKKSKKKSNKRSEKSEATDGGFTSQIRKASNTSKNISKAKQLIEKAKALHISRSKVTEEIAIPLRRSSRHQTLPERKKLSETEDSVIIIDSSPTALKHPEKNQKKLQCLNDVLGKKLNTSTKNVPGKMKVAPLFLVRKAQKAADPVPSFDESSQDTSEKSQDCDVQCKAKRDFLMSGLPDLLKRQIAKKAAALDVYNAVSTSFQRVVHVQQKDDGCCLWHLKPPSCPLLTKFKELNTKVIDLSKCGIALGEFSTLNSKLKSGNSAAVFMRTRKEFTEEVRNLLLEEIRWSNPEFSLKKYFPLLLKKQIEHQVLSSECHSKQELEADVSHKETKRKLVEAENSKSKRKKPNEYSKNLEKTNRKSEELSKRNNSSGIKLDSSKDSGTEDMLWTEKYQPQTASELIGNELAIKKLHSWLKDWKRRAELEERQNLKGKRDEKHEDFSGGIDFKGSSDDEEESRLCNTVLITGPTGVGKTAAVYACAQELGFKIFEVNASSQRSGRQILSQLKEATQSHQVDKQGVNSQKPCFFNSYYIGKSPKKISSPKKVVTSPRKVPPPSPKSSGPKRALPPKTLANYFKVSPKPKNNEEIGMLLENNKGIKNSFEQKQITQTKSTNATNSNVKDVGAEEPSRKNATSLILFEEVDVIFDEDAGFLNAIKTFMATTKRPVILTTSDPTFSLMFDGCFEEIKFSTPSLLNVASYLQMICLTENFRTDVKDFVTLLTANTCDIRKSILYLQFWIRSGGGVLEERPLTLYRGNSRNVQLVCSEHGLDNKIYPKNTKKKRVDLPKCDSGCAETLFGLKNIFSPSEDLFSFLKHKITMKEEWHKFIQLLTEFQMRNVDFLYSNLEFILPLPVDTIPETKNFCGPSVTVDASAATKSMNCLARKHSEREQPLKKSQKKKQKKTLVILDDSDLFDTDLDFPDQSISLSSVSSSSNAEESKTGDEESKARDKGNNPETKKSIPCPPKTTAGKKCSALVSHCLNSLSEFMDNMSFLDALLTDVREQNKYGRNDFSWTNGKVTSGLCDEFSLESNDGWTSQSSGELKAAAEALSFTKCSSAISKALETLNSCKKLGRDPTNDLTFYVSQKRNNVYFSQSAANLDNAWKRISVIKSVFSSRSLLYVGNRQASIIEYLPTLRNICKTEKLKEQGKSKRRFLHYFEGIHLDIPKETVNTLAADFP
Sequence of Galactokinase (Homo sapiens) (P51570 whole entry, looked up): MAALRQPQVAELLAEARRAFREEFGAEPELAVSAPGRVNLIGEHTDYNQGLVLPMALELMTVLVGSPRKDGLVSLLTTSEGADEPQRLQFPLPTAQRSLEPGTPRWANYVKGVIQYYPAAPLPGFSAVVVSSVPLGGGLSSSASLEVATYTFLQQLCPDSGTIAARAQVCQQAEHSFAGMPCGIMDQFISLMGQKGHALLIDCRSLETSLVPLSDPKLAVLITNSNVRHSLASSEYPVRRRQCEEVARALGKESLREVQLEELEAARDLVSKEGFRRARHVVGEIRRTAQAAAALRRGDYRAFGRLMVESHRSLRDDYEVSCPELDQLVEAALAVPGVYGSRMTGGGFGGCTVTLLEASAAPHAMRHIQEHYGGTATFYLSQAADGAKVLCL
Sequence of Phosphoglycerate kinase, glycosomal (Trypanosoma brucei brucei) (P07378 whole entry, looked up): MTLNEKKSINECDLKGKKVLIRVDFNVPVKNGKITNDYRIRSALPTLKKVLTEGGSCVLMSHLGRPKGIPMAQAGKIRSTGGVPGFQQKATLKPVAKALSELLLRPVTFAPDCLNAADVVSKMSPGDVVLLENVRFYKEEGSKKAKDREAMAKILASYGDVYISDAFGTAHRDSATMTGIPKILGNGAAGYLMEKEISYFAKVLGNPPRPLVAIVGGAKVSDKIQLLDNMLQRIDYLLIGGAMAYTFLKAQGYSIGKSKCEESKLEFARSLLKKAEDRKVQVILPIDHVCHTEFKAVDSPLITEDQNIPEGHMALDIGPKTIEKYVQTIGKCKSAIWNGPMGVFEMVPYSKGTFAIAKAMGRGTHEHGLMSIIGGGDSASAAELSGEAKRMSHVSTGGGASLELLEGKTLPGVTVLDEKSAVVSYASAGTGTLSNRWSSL
Sequence of Arylsulfatase A (Homo sapiens) (P15289 whole entry, looked up): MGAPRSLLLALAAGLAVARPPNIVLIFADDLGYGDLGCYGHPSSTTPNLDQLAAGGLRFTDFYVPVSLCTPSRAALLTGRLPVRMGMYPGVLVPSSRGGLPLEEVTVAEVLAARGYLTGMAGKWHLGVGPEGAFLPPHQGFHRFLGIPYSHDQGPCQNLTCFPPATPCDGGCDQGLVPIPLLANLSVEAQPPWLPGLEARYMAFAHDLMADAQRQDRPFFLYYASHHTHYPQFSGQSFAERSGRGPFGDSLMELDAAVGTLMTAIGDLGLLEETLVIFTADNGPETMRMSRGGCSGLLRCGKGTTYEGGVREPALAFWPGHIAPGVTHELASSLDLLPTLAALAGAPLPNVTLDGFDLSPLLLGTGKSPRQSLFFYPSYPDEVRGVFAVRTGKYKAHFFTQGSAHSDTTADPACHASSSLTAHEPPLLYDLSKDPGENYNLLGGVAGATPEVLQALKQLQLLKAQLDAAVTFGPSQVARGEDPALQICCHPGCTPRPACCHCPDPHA
Sequence of Glutaminase kidney isoform, mitochondrial (Homo sapiens) (O94925 whole entry, looked up, canonical isoform): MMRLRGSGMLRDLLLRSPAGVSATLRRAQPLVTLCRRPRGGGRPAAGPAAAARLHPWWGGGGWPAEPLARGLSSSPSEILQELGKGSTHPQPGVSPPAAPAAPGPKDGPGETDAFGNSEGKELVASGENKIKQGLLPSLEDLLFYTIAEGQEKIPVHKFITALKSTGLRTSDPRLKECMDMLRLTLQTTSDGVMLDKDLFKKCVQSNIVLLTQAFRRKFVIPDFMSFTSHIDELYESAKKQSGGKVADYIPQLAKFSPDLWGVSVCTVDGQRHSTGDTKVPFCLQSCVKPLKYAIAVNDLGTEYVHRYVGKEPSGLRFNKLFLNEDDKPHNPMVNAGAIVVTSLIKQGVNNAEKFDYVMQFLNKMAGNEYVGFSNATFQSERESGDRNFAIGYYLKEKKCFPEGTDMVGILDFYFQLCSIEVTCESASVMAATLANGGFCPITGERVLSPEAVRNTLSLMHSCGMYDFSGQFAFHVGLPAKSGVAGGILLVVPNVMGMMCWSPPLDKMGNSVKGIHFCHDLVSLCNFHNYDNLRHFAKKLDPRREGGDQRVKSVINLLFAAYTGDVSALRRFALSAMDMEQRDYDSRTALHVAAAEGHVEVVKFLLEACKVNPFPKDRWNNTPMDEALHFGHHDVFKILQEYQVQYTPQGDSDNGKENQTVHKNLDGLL
Sequence of Glucagon-like peptide 1 receptor (Homo sapiens) (P43220 whole entry, looked up): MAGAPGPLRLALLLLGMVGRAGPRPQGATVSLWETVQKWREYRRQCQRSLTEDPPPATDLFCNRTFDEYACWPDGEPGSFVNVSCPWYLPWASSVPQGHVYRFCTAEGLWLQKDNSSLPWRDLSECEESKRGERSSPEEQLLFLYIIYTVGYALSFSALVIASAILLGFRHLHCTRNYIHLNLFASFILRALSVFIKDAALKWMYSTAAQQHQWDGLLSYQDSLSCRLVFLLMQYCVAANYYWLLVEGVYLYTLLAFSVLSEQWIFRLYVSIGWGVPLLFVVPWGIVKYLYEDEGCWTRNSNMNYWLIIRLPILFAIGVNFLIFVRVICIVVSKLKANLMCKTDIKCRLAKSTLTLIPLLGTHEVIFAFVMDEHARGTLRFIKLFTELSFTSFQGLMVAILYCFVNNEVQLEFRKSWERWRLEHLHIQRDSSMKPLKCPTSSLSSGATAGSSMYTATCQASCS
Sequence of Peptidyl-prolyl cis-trans isomerase NIMA-interacting 1 (Homo sapiens) (Q13526 whole entry, looked up): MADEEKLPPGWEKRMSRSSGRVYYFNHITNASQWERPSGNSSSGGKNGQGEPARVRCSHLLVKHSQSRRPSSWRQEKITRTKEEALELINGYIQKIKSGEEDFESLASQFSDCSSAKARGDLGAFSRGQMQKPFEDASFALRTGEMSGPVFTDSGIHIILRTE

On to `S=C(Nc1ccccc1)Nc1nccs1`, for which the molecule was called inactive in assay [1], in assay [2], in assay [3], in [7], in assay [8] and in assay [9]. The molecule was classed as inactive in [12], in assay [15], in assay [16], in assay [17] and in [18]. For the same molecule, the Potency was 20.6 µM (active) in assay [4] and 11.2 µM (active) in [14]. The Potency entry in assay [5], in assay [10], in [11], in assay [13] and in assay [19] was “inactive” in each case. The activation in assay [6] is 1.31% (inactive). Moreover, the viability change in [7] is -0.228%.

Values taken from PubChem BioAssay (NCATS).
